Results on 7 compounds are retold here after PubChem BioAssay (Tox21).

The structures appear in SMILES notation. Where “and” joins values, the source holds several entries; their conditions need not be identical. Identical values can stand only once. Records with an inconclusive call do not appear. More than one record can exist for a structure, and the calls need not agree. Calls of active or inactive are those of the source. Unless noted, the call rests on the fitted dose curve.

A short description of assay [1]: Nuclear factor erythroid 2-related factor 2/antioxidant responsive element (Nrf2/ARE) small molecule agonists: qHTS cell viability counter screen in human keratinocytes (AID 1919968; active means well fitted curve in the direction sought with a large enough effect in the repeat runs; an effect the other way counts as inactive or inconclusive; further: nearly all actives have a fitted effect of over 55% in size; further: potency means the concentration at half of the fitted maximal effect). In outline:
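Cells of the KeratinoSens line were plated at 1,500 per well and left for 5 h before compound transfer from DMSO stocks. After a 23 h incubation (37 C, 5% CO2), CellTiter-Fluor was added. Signal was taken as fluorescence intensity 1 h later.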

Assay [2] is described as follows: Nuclear factor erythroid 2-related factor 2/antioxidant responsive element (Nrf2/ARE) small molecule agonists: luciferase reporter gene qHTS assay in human keratinocytes (AID 1919969). Further: nearly all actives have a fitted effect of over 35% in size. Further: potency means the concentration at half of the fitted maximal effect.
For assay [3], the target named is Gonadotropin-releasing hormone receptor (Homo sapiens) (UniProt P30968). Briefly: Human gonadotropin-releasing hormone receptor (GnRHR) small molecule agonists, calcium flux assay in GnRHR-HEK293 cells (AID 1920063). Further: nearly all actives have a fitted effect of over 35% in size. In outline:
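Compounds dissolved in DMSO are pin-transferred onto dye-loaded GnRHR-HEK293 cells, which were seeded 18 h before at 37 C/5% CO2. Calcium signal is read as fluorescence intensity at 1 s intervals for 3 min.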

The target of assay [4] is KiSS-1 receptor (Homo sapiens) (UniProt Q969F8). The experiment in a line: Human kisspeptin (KISS1R) small molecule agonists, calcium flux assay in KISS1R-HEK293 cells (AID 1920064; active means well fitted curve in the direction sought with a large enough effect in the repeat runs; an effect the other way counts as inactive or inconclusive). In outline: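 Cell line: HEK293, stable human KISS1R. Dye loading 1 h at 37 C after 18 h culture. Read: kinetic fluorescence, 480/540 nm, 3 min at 1 s intervals.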
Assay [5] in a line: G protein-coupled receptor (GPCR) small molecule agonists, calcium flux assay: HEK293 wild type cell line counter screen (AID 1920065). Put shortly:
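Tox21 10K compounds, 15 concentrations each in triplicate, pin-transferred in DMSO onto dye-loaded cells; kinetic read at 480/540 nm for 3 min, 1 s intervals.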

Assay [6] can be described thus: p53 small molecule agonists, cell-based qHTS assay with human liver microsomes (AID 1963577).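 Further: p53 response element beta-lactamase reporter cells with liver microsomes plus NADPH.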 In outline:
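16 h, 37 C exposure of p53RE-bla cells to compounds with human liver microsomes and NADPH (0.5 mg/mL final each); detection via LiveBLAzer mixture, 2 h dark at room temperature.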

A short description of assay [7]: p53 small molecule agonists, cell-based qHTS assay with rat liver microsomes (AID 1963578). Put shortly:
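With rat liver microsomes and NADPH present (0.5 mg/mL final each), p53RE-bla cells are treated with compound for 16 h at 37 C. LiveBLAzer detection mixture is then applied for 2 h at room temperature in the dark.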

A short description of assay [8]: p53 small molecule agonists, cell-based qHTS assay with human liver microsomes: qHTS cell viability counter screen (AID 1963579). Further: nearly all actives have a fitted effect of over 45% in size. Further: potency means the concentration at half of the fitted maximal effect. Put shortly:
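In this multiplexed counter screen, the reporter plates were subsequently treated with CellTiter-Glo so that cell viability, reflected by luminescence, could be recorded for p53RE-bla cells dosed 16 h with compounds under microsomal activation (HLM and NADPH).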

Assay [9] is described as follows: p53 small molecule agonists, cell-based qHTS assay with rat liver microsomes: qHTS cell viability counter screen (AID 1963580). Further: nearly all actives have a fitted effect of over 45% in size. Further: potency means the concentration at half of the fitted maximal effect. Put shortly: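 Cytotoxicity counter screen: intracellular ATP read by CellTiter-Glo luminescence in the p53 reporter wells. HCT-116 p53RE-bla cells were treated for 16 h at 37 C alongside rat liver microsomes and NADPH, each 0.5 mg/mL final.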

The nature of assay [10]: p53 small molecule agonists, cell-based qHTS assay: qHTS cell viability counter screen (AID 1963581). Further: nearly all actives have a fitted effect of over 45% in size. Further: potency means the concentration at half of the fitted maximal effect. Put shortly:
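ATP content measured by luminescence in HCT-116 p53RE-bla cells treated 16 h at 37 C, same wells as the reporter screen.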

Assay [11] can be described thus: p53 small molecule agonists, cell-based qHTS assay (AID 1963582; active means well fitted activation curve with a large enough effect in the signal ratio in the repeat runs, not every such curve was filed as active; the % refers to the signal ratio). Put shortly:
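16 h compound exposure (37 C) of p53 response element–bla cells, preceded by 5 h recovery at 37 C/5% CO2; read-out via LiveBLAzer B/G FRET substrate, 2 h RT, fluorescence intensity.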

For assay [12], the target named is 5-hydroxytryptamine receptor 2A (Homo sapiens) (UniProt P28223). Briefly: 5-hydroxytryptamine receptor 2A (HTR2A) small molecule antagonists, cell-based qHTS assay (AID 1963586). Further: nearly all actives have a fitted effect of over 45% in size. Further: potency means the concentration at half of the fitted maximal effect. In outline:
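CHO cells stably expressing human HTR2A were plated for 18 h at 37 C, then loaded with calcium dye for 1 h. Compounds were preincubated 5 min at room temperature before DOI (4 nM solution) was added. Kinetic fluorescence was read for 3 min.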

Assay [13] shares this target. Briefly: 5-hydroxytryptamine receptor 2A (HTR2A) small molecule agonists, cell-based qHTS assay (AID 1963587). Further: nearly all actives have a fitted effect of over 30% in size. Put shortly:
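Kinetic calcium-flux fluorescence (2 min, 1 sec intervals) after compound addition in agonist mode. HTR2A-CHO cells were cultured 18 h, then dye-loaded 1 h at 37 C.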

For assay [14], the target named is Muscarinic acetylcholine receptor M1 (Homo sapiens) (UniProt P11229). Briefly: Cholinergic receptor muscarinic 1 (CHRM1) small molecule antagonists, cell-based qHTS assay (AID 1963588). Further: nearly all actives have a fitted effect of over 40% in size. Put shortly:
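Compounds were tested at 15 concentrations in three independent runs. Dye-loaded CHRM1-CHO cells were exposed 5 min at room temperature before stimulation by acetylcholine added at 50nM. Intracellular calcium was read kinetically on FDSS for 3 min.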

The target is the same in assay [15]. Briefly: Cholinergic receptor muscarinic 1 (CHRM1) small molecule agonists, cell-based qHTS assay (AID 1963589). Further: nearly all actives have a fitted effect of over 35% in size. Put shortly:
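Homogeneous fluorescence calcium flux, agonist mode. Human M1-expressing CHO cells; compound dosed at 15 concentrations, three independent runs; signal sampled every 1 sec.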

Assay [16] can be described thus: cAMP Responsive Elements (CRE) small molecule agonists, cell-based qHTS assay (AID 1963590). Put shortly:
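HEK 293T cells stably bearing CRE-bla were plated at 2,000 cells per well and rested 18 h. Compounds, positive controls or DMSO were added for 3 h at 37 C. LiveBLAzer B/G substrate was then loaded for 2 h at room temperature.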

Assay [17] is described as follows: cAMP Responsive Elements (CRE) small molecule antagonists, cell-based qHTS assay (AID 1963591; active means well fitted inhibition curve with a large enough effect in the signal ratio in the repeat runs, not every such curve was filed as active; the % refers to the signal ratio). In outline: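 First, CRE-bla HEK293T cells settled 18 h at 37 C. Next, compound and 0.25 uM final NKH477 were applied for 3 h. Last, LiveBLAzer B/G substrate was loaded for 2 h at room temperature.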
Assay [18] concerns the target Beta-2 adrenergic receptor (Homo sapiens) (UniProt P07550). Briefly: Adrenergic beta2 receptor (ADRB2) small molecule antagonists, cell-based qHTS assay (AID 1963592). Further: series mostly up to about 92 µM; nearly all actives have a fitted effect of over 50% in size. In outline:
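Assay format: CHO-ADRB2 cells, 18-20hr seeding at 37C/5% CO2, then compound plus 1nM isoproterenol agonist mix for 0.5hr RT. Homogeneous time-resolved fluorescence cAMP detection after 1hr, expressed as 665/615 nm ratio.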

The target is the same in assay [19]. Briefly: Adrenergic beta2 receptor (ADRB2) small molecule agonists, cell-based qHTS assay (AID 1963593).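 Further: CHO cells stably overexpressing human ADRB2.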 In outline:
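CHO cells stably over-expressing ADRB2 were plated overnight at 37C, then dosed with compounds plus a stimulation mix containing 100uM IBMX and 25uM Ro-20-1724 for 0.5hr at room temperature. cAMP was measured by HTRF competition, 1hr.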

Assay [20] addresses D(2) dopamine receptor (Homo sapiens) (UniProt P14416). Briefly: Dopamine D2 receptor (DRD2) small molecule agonists, cell-based qHTS assay (AID 1963594). Further: nearly all actives have a fitted effect of over 35% in size. Put shortly: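 cAMP accumulation in DRD2-HEK293 cells measured by HTRF after 1 h detection; compounds added 10 min before NKH477 (200nM […]) forskolin-analogue stimulation, 30 min at room temperature, with Ro20-1724 present at 0.1 mM final.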

Muscarinic acetylcholine receptor M1 (Homo sapiens), sequence (P11229 whole entry, looked up): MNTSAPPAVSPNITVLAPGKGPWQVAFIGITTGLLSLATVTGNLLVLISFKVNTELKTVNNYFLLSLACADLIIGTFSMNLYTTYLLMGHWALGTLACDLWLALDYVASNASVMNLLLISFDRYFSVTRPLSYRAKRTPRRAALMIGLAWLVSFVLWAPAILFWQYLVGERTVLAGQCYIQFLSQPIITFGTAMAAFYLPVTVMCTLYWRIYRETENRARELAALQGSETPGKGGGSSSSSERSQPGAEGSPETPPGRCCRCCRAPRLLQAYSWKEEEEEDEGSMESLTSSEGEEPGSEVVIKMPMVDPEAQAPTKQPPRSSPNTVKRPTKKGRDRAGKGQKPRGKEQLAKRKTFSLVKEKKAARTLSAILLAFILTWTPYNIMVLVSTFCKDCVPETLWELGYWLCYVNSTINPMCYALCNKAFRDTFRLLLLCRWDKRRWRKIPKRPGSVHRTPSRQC
KiSS-1 receptor (Homo sapiens), sequence (Q969F8 whole entry, looked up): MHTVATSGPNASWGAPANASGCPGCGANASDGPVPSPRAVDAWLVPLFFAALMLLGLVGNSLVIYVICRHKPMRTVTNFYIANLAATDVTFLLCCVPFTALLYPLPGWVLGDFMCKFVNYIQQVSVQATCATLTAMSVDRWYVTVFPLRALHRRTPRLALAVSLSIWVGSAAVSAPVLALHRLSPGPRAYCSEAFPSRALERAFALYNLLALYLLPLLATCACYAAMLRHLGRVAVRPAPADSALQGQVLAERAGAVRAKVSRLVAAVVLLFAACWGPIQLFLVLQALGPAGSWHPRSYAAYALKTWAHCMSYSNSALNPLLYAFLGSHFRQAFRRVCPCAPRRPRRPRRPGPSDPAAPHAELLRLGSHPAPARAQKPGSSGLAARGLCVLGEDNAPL
D(2) dopamine receptor (Homo sapiens), sequence (P14416 whole entry, looked up): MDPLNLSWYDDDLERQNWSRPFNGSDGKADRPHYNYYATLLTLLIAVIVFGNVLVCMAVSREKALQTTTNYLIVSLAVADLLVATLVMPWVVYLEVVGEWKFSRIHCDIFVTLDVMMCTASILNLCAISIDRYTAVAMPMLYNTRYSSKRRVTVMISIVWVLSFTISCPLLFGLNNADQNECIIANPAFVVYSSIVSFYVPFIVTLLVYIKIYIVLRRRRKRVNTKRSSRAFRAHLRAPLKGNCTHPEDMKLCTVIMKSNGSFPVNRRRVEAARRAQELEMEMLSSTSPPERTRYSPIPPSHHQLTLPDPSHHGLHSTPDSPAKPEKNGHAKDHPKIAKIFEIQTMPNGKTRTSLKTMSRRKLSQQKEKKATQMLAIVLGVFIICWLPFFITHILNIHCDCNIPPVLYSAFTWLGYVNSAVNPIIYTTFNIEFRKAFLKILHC
5-hydroxytryptamine receptor 2A (Homo sapiens), sequence (P28223 whole entry, looked up): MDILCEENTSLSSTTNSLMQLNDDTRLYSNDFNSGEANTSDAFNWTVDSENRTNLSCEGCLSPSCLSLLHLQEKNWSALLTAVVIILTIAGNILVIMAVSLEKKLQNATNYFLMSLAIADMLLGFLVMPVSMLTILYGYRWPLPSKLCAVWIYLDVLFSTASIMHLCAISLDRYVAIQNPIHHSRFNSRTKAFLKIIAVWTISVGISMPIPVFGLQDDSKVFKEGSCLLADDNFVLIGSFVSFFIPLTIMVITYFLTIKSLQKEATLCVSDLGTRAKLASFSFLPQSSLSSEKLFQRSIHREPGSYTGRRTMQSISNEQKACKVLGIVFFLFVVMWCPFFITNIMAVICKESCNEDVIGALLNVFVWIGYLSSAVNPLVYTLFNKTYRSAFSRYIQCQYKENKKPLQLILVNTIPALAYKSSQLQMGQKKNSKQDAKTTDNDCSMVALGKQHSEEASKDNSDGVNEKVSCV
Gonadotropin-releasing hormone receptor (Homo sapiens), sequence (P30968 whole entry, looked up): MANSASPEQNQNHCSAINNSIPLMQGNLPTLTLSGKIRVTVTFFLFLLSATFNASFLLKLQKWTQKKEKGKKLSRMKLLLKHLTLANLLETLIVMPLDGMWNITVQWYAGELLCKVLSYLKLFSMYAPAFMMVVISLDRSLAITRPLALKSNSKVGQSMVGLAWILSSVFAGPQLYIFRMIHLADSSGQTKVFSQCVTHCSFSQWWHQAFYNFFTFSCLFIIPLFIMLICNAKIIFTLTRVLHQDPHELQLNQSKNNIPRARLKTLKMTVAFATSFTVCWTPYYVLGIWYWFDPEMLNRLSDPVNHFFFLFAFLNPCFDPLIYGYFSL
Beta-2 adrenergic receptor (Homo sapiens), sequence (P07550 whole entry, looked up): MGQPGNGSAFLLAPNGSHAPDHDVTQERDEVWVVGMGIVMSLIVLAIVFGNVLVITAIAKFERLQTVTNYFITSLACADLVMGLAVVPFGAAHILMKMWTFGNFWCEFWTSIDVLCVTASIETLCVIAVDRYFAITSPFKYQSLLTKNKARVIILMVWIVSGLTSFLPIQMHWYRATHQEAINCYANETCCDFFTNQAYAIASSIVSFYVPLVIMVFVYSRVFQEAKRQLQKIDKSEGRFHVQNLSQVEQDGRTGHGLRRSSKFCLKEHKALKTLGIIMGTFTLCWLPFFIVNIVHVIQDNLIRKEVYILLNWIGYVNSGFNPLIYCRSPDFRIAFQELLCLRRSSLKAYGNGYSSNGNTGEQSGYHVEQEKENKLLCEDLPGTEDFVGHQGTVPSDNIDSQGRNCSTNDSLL

With `CC(C)c1cccc(O)c1`, the Potency result in assay [1], in [2], in assay [3], in assay [4], in assay [5] and in assay [6] was “inactive” each time. Moreover, the Potency entry in assay [7], in assay [8], in [9], in assay [10], in assay [11] and in assay [12] was “inactive” in each case. Further, the Potency entry in assay [13], in assay [14], in [15], in assay [16], in [17] and in [18] was “inactive” each time. Further, the Potency entry in assay [19] and in assay [20] was “inactive” throughout.

Take `O=[N+]([O-])c1ccc2c(c1)Cc1ccccc1-2`: the Potency entry in assay [1], in [2], in assay [3], in [4], in assay [5] and in [6] was “inactive” throughout. The Potency result in assay [7], in assay [8], in assay [9], in [10], in assay [11] and in [12] was “inactive” each time. For the same compound, the Potency result in assay [13], in assay [14], in assay [15], in assay [16], in [17] and in [18] was “inactive” throughout. The Potency result in assay [19] and in assay [20] was “inactive” in each case.

Take `Nc1cc([N+](=O)[O-])ccc1O`: the Potency result in assay [1], in assay [2], in [3], in assay [4], in assay [5] and in [6] was “inactive” throughout. In addition, the Potency entry in [7], in assay [8], in [9], in assay [11], in assay [12] and in assay [13] was “inactive” each time. Also, the Potency result in assay [14], in [15], in [16], in [17], in assay [18] and in assay [19] was “inactive” each time. In addition, the Potency entry in [20] was “inactive”. In addition, the Potency result in [10] was “inactive and 362 nM (active)”.

As to `CN(C)c1ccc(C(=C2C=CC(=[N+](C)C)C=C2)c2ccc(N(C)C)cc2)cc1`, the Potency in assay [1] was 7.66 µM (active) and 13.7 µM (active); in assay [2], 6.08 µM (active); in assay [8], 32.2 µM (active) and 40.8 µM (active); in assay [9], 22.8 µM (active) and 36.3 µM (active); in assay [10], 18.1 µM (active) and 40.8 µM (active) and 17.8 µM (active). The Potency result in assay [3], in assay [4], in assay [5], in [6], in [7] and in [11] was “inactive” in each case.

In the case of `c1ccc(CNCc2ccccc2)cc1`, the Potency entry in assay [1], in [2], in assay [3], in [4], in [5] and in assay [6] was “inactive” each time. Further, the Potency entry in assay [7], in assay [8], in assay [9], in assay [10], in assay [11] and in assay [13] was “inactive” throughout. Besides, the Potency entry in assay [14], in assay [15], in assay [16], in assay [17], in assay [18] and in assay [19] was “inactive” throughout. Also, the Potency entry in [20] was “inactive”. The Potency in assay [12] is 8.4 µM (active).

For the compound `Cc1cc(C)cc(O)c1`, the Potency entry in assay [1], in [2], in assay [3], in assay [4], in assay [5] and in assay [6] was “inactive” throughout. Further, the Potency result in assay [7], in assay [8], in [9], in [10], in [11] and in assay [12] was “inactive” in each case. Besides, the Potency result in assay [13], in assay [14], in assay [15], in assay [16], in assay [17] and in [18] was “inactive” each time. Besides, the Potency result in assay [19] and in assay [20] was “inactive” in each case.

In the case of `C[Si](C)(C)Cl`, the Potency entry in [1], in assay [2], in assay [3], in assay [4], in assay [5] and in [6] was “inactive” in each case. Further, the Potency result in assay [7], in assay [8], in assay [9], in assay [10], in assay [11] and in assay [12] was “inactive” in each case. Moreover, the Potency entry in assay [13], in assay [14], in assay [15], in [16], in assay [17] and in [18] was “inactive” throughout. Further, the Potency result in assay [19] and in assay [20] was “inactive” each time.
